# PubChem BioAssay (NCI)
# Compounds without any hit were thinned out: in the full panel of roughly 79,000, 15% have a hit. Unmarked numbers belong to inactive results. Active and inactive are the calls of the source. No stated cut-off is given here; in the data, active means growth inhibition above about 70%; inactive means the rest.
# Assays:
# [1] = NCI Yeast Anticancer Drug Screen. Data for the rad52 strain (AID 147);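 further: 0% = growth of vehicle-treated control cultures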; conditions: S. cerevisiae rad52 mutant growth inhibition, hits give high values
# Outline: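 The repair-mutant yeast strain was incubated with compounds, then growth was read and inhibition derived relative to vehicle.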
# [2] = NCI Yeast Anticancer Drug Screen. Data for the wt1 strain (AID 149);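 further: 0% = growth of vehicle-treated wt1 cultures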; conditions: S. cerevisiae wt1 strain (SPY 50644) growth inhibition, hits give high values
# Outline: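 Compounds are added to wt1 yeast cultures. Growth is then measured. Inhibition is expressed relative to vehicle-treated controls.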
# [3] = NCI Yeast Anticancer Drug Screen. Data for the rad50EPP+ strain (AID 151);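 further: 0% = growth of vehicle-treated control cultures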; conditions: S. cerevisiae rad50 mutant strain, hits give high values
# Outline: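 Vehicle-normalised growth inhibition; rad50EPP+ yeast strain, altered in DNA damage repair, compound-treated.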
# [4] = NCI Yeast Anticancer Drug Screen. Data for the mgt1 strain (AID 153); conditions: S. cerevisiae mgt1 mutant growth inhibition, hits give high values
# Outline: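 Vehicle-normalized growth inhibition is determined in mgt1 yeast, a strain selected for a defined alteration in DNA repair or cell cycle control.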
# [5] = NCI Yeast Anticancer Drug Screen. Data for the rad50 strain (AID 155);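 further: 0% = growth of vehicle-only cultures of the same strain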; conditions: S. cerevisiae rad50 strain growth inhibition, hits give high values
# Outline: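 Inhibition values express reduced yeast growth in compound-treated cultures relative to vehicle-treated controls.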
# [6] = NCI Yeast Anticancer Drug Screen. Data for the mec2-1 strain (AID 157); conditions: S. cerevisiae mec2-1 strain, hits give high values
# Outline: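 Mutant yeast (mec2-1) grown with compound; growth inhibition relative to vehicle control reported.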
# [7] = NCI Yeast Anticancer Drug Screen. Data for the rad14 strain (AID 159);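 further: 0% = growth of vehicle-treated control cultures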; conditions: S. cerevisiae rad14 strain growth inhibition, hits give high values
# Outline: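 A mutant yeast strain defective in DNA damage repair is treated with compound; inhibition of its growth is scored against untreated, vehicle-exposed cultures.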
# [8] = NCI Yeast Anticancer Drug Screen. Data for the sgs1 mgt1 strain (AID 161);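 further: 0% = growth of cultures given vehicle only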; conditions: S. cerevisiae sgs1 mgt1 strain, hits give high values
# Outline: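 Compounds are added to genetically altered yeast, and growth is compared with cultures given vehicle alone to give percent inhibition.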
# [9] = NCI Yeast Anticancer Drug Screen. Data for the CLN2oe strain (AID 163);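 further: 0% = growth of vehicle-only control cultures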; conditions: S. cerevisiae CLN2oe strain, hits give high values
# Outline: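 Compounds are applied to yeast harbouring a defined cell-cycle control change; reduced growth compared with vehicle-treated controls gives the value.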
# [10] = NCI Yeast Anticancer Drug Screen. Data for the bub3 strain (AID 167); conditions: S. cerevisiae bub3 mutant strain, hits give high values
# Outline: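 Steps: expose the mutant yeast strain to compound; grow alongside vehicle-treated cultures; measure growth; express inhibition against the vehicle cultures.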
# [11] = NCI Yeast Anticancer Drug Screen. Data for the wt2 strain (AID 169);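 further: 0% = growth of vehicle-treated yeast cultures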; conditions: S. cerevisiae wt2 strain growth inhibition, hits give high values
# Outline: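 Against vehicle-treated controls, the growth of yeast exposed to each compound was compared, and the inhibition was recorded.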
# [12] = NCI Yeast Anticancer Drug Screen. Data for the mlh1 strain (AID 171);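 further: 0% = growth of vehicle-treated control cultures of the same strain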; conditions: S. cerevisiae mlh1 strain growth inhibition, hits give high values
# Outline: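 Measured: yeast growth. Reference: vehicle-treated controls. Organism: strain with a defined alteration affecting DNA damage repair or cell cycle control, treated with compound.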
# [13] = NCI Yeast Anticancer Drug Screen. Data for the sgs1 strain (AID 173);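 further: 0% = growth of vehicle-only control cultures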; conditions: S. cerevisiae sgs1 mutant, hits give high values
# Outline: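 Each compound was added to cultures of the altered yeast strain. Growth was recorded, and inhibition was derived by comparison with vehicle controls.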
# [14] = NCI Yeast Anticancer Drug Screen. Data for the mlh1 rad18 strain (AID 175); conditions: S. cerevisiae mlh1 rad18 strain growth inhibition, hits give high values
# Outline: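 Genetically defined yeast (DNA repair-deficient) exposed to compounds; growth inhibition determined relative to vehicle.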
# [15] = NCI Yeast Anticancer Drug Screen. Data for the rad18 strain (AID 177); conditions: S. cerevisiae rad18 mutant growth inhibition, hits give high values
# Outline: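 Vehicle-treated cultures served as the baseline for scoring compound-induced growth inhibition in DNA-repair-mutant yeast.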
# [16] = NCI Yeast Anticancer Drug Screen. Data for the cln2 rad14 strain (AID 165);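 further: 0% = growth equal to vehicle treated cultures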; conditions: S. cerevisiae cln2 rad14 strain, hits give high values
# Outline: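 Readout is yeast growth inhibition versus vehicle-treated controls, using a strain with cln2 and rad14 alterations exposed to compound.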
# [17] = at 5.0 µM (retest, dose inferred, filed as 0.5)
# [18] = at 50.0 µM (retest, dose inferred, filed as 5.0)
compound,measurement,setting,value
CC1=CC(C)(C)SC(SSSC2=NC(C)=CC(C)(C)S2)=N1,growth inhibition,[1]; at 1.2 µM,-3%
same,growth inhibition,[1]; at 3.7 µM,-3%
same,growth inhibition,[1]; at 11.0 µM,0%
same,growth inhibition,[1]; at 33.0 µM,7%
same,growth inhibition,[1]; at 100.0 µM,78% (active)
same,growth inhibition,[2]; at 1.2 µM,-3%
same,growth inhibition,[2]; at 3.7 µM,-2%
same,growth inhibition,[2]; at 11.0 µM,0%
same,growth inhibition,[2]; at 33.0 µM,7%
same,growth inhibition,[2]; at 100.0 µM,39%
same,growth inhibition,[3]; at 1.2 µM,-1%
same,growth inhibition,[3]; at 3.7 µM,-1%
same,growth inhibition,[3]; at 11.0 µM,0%
same,growth inhibition,[3]; at 33.0 µM,2%
same,growth inhibition,[3]; at 100.0 µM,31%
same,growth inhibition,[4]; at 1.2 µM,-8%
same,growth inhibition,[4]; at 3.7 µM,1%
same,growth inhibition,[4]; at 11.0 µM,3%
same,growth inhibition,[4]; at 33.0 µM,7%
same,growth inhibition,[4]; at 100.0 µM,89% (active)
same,growth inhibition,[5]; at 1.2 µM,-17%
same,growth inhibition,[5]; at 3.7 µM,-4%
same,growth inhibition,[5]; [17],-6%
same,growth inhibition,[5]; at 11.0 µM,-4%
same,growth inhibition,[5]; at 33.0 µM,1%
same,growth inhibition,[5]; [18],48%
same,growth inhibition,[5]; at 50.0 µM,15.6%
same,growth inhibition,[5]; at 100.0 µM,65%
same,growth inhibition,[6]; at 1.2 µM,-2%
same,growth inhibition,[6]; at 3.7 µM,-4%
same,growth inhibition,[6]; [17],0%
same,growth inhibition,[6]; at 11.0 µM,0%
same,growth inhibition,[6]; at 33.0 µM,8%
same,growth inhibition,[6]; [18],15%
same,growth inhibition,[6]; at 50.0 µM,10.7%
same,growth inhibition,[6]; at 100.0 µM,42%
same,growth inhibition,[7]; at 1.2 µM,-6%
same,growth inhibition,[7]; at 3.7 µM,-5%
same,growth inhibition,[7]; at 11.0 µM,-3%
same,growth inhibition,[7]; at 33.0 µM,8%
same,growth inhibition,[7]; at 100.0 µM,90% (active)
same,growth inhibition,[8]; [17],-10%
same,growth inhibition,[8]; [18],61%
same,growth inhibition,[8]; at 50.0 µM,39.2%
same,growth inhibition,[9]; at 1.2 µM,-10%
same,growth inhibition,[9]; at 3.7 µM,-17%
same,growth inhibition,[9]; at 11.0 µM,-14%
same,growth inhibition,[9]; at 33.0 µM,-13%
same,growth inhibition,[9]; at 100.0 µM,13%
same,growth inhibition,[10]; at 1.2 µM,-2%
same,growth inhibition,[10]; at 3.7 µM,-2%
same,growth inhibition,[10]; [17],-1%
same,growth inhibition,[10]; at 11.0 µM,1%
same,growth inhibition,[10]; at 33.0 µM,1%
same,growth inhibition,[10]; [18],24%
same,growth inhibition,[10]; at 50.0 µM,-3.25%
same,growth inhibition,[10]; at 100.0 µM,56%
same,growth inhibition,[11]; at 1.2 µM,-5%
same,growth inhibition,[11]; at 3.7 µM,-6%
same,growth inhibition,[11]; at 11.0 µM,-4%
same,growth inhibition,[11]; at 33.0 µM,4%
same,growth inhibition,[11]; at 100.0 µM,85% (active)
same,growth inhibition,[12]; at 1.2 µM,-5%
same,growth inhibition,[12]; at 3.7 µM,-4%
same,growth inhibition,[12]; at 11.0 µM,0%
same,growth inhibition,[12]; at 33.0 µM,11%
same,growth inhibition,[12]; at 100.0 µM,88% (active)
same,growth inhibition,[13]; at 1.2 µM,-4%
same,growth inhibition,[13]; at 3.7 µM,-2%
same,growth inhibition,[13]; at 11.0 µM,0%
same,growth inhibition,[13]; at 33.0 µM,14%
same,growth inhibition,[13]; at 100.0 µM,89% (active)
same,growth inhibition,[14]; [17],-4%
same,growth inhibition,[14]; [18],42%
same,growth inhibition,[14]; at 50.0 µM,29.8%
same,growth inhibition,[15]; at 1.2 µM,-4%
same,growth inhibition,[15]; at 3.7 µM,0%
same,growth inhibition,[15]; at 11.0 µM,7%
same,growth inhibition,[15]; at 33.0 µM,23%
same,growth inhibition,[15]; at 100.0 µM,88% (active)
CCCCCCC1OCC(O)C(OCCCC)O1 (stereo not drawn),growth inhibition,[1]; at 1.2 µM,-3%
same,growth inhibition,[1]; at 3.7 µM,-4%
same,growth inhibition,[1]; at 11.0 µM,-2%
same,growth inhibition,[1]; at 33.0 µM,-4%
same,growth inhibition,[1]; at 100.0 µM,-4%
same,growth inhibition,[2]; at 1.2 µM,-4%
same,growth inhibition,[2]; at 3.7 µM,-3%
same,growth inhibition,[2]; at 11.0 µM,-5%
same,growth inhibition,[2]; at 33.0 µM,-8%
same,growth inhibition,[2]; at 100.0 µM,-10%
same,growth inhibition,[3]; at 1.2 µM,-8%
same,growth inhibition,[3]; at 3.7 µM,-4%
same,growth inhibition,[3]; at 11.0 µM,2%
same,growth inhibition,[3]; at 33.0 µM,3%
same,growth inhibition,[3]; at 100.0 µM,50%
same,growth inhibition,[4]; at 1.2 µM,-6%
same,growth inhibition,[4]; at 3.7 µM,-4%
same,growth inhibition,[4]; at 11.0 µM,-4%
same,growth inhibition,[4]; at 33.0 µM,-6%
same,growth inhibition,[4]; at 100.0 µM,-3%
same,growth inhibition,[5]; at 1.2 µM,-5%
same,growth inhibition,[5]; at 3.7 µM,-11%
same,growth inhibition,[5]; [17],-15%
same,growth inhibition,[5]; at 11.0 µM,-4%
same,growth inhibition,[5]; at 33.0 µM,-3%
same,growth inhibition,[5]; [18],3%
same,growth inhibition,[5]; at 50.0 µM,-0.55%
same,growth inhibition,[5]; at 100.0 µM,1%
same,growth inhibition,[6]; at 1.2 µM,-2%
same,growth inhibition,[6]; at 3.7 µM,-3%
same,growth inhibition,[6]; [17],-11%
same,growth inhibition,[6]; at 11.0 µM,-2%
same,growth inhibition,[6]; at 33.0 µM,-5%
same,growth inhibition,[6]; [18],-35%
same,growth inhibition,[6]; at 50.0 µM,-13.7%
same,growth inhibition,[6]; at 100.0 µM,-4%
same,growth inhibition,[7]; at 1.2 µM,-5%
same,growth inhibition,[7]; at 3.7 µM,-4%
same,growth inhibition,[7]; at 11.0 µM,-4%
same,growth inhibition,[7]; at 33.0 µM,-3%
same,growth inhibition,[7]; at 100.0 µM,0%
same,growth inhibition,[8]; [17],-4%
same,growth inhibition,[8]; [18],16%
same,growth inhibition,[8]; at 50.0 µM,11.2%
same,growth inhibition,[9]; at 1.2 µM,-5%
same,growth inhibition,[9]; at 3.7 µM,-3%
same,growth inhibition,[9]; at 11.0 µM,-12%
same,growth inhibition,[9]; at 33.0 µM,-8%
same,growth inhibition,[9]; at 100.0 µM,-7%
same,growth inhibition,[16]; [17],-10%
same,growth inhibition,[16]; [18],60%
same,growth inhibition,[16]; at 50.0 µM,0.05%
same,growth inhibition,[10]; at 1.2 µM,-5%
same,growth inhibition,[10]; at 3.7 µM,-6%
same,growth inhibition,[10]; [17],-6%
same,growth inhibition,[10]; at 11.0 µM,-8%
same,growth inhibition,[10]; at 33.0 µM,-10%
same,growth inhibition,[10]; [18],15%
same,growth inhibition,[10]; at 50.0 µM,-8.05%
same,growth inhibition,[10]; at 100.0 µM,-12%
same,growth inhibition,[12]; at 1.2 µM,0%
same,growth inhibition,[12]; at 3.7 µM,-1%
same,growth inhibition,[12]; at 11.0 µM,0%
same,growth inhibition,[12]; at 33.0 µM,1%
same,growth inhibition,[12]; at 100.0 µM,6%
same,growth inhibition,[13]; at 1.2 µM,-4%
same,growth inhibition,[13]; at 3.7 µM,-1%
same,growth inhibition,[13]; at 11.0 µM,0%
same,growth inhibition,[13]; at 33.0 µM,0%
same,growth inhibition,[13]; at 100.0 µM,4%
same,growth inhibition,[14]; [17],2%
same,growth inhibition,[14]; [18],-4%
same,growth inhibition,[14]; at 50.0 µM,-15.8%
same,growth inhibition,[15]; at 1.2 µM,-3%
same,growth inhibition,[15]; at 3.7 µM,1%
same,growth inhibition,[15]; at 11.0 µM,-1%
same,growth inhibition,[15]; at 33.0 µM,-2%
same,growth inhibition,[15]; at 100.0 µM,1%
